{"source": "the supplement of paper PMC8728848", "binders": {"B1": {"name": "Aap lectin (Staphylococcus epidermidis) (protein)", "chain": "VNLNYSSPFMSLLSMPADSSSNNTKNTIDIPPTTVKGRDNYDFYGRVDIESNPTDLNATNLTRYNYGQPPGTTTAGAVQFKNQVSFDKDFDFNIRVANNRQSNTTGADGWGFMFSKKDGDDFLKNGGILREKGTPSAAGFRIDTGYYNNDPLDKIQKQAGQGYRGYGTFVKNDSQGNTSKVGSGTPSTDFLNYADNTTNDLDGKFHGQKLNNVNLKYNASNQTFTATYAGKTWTATLSELGLSPTDSYNFLVTSS"}}, "test_in_all_cases": "glycan array binding signal (z-score within array); higher = stronger binding", "conditions_in_all_cases": "glycan notation: IUPAC condensed, linker removed", "key": {"[1]": {"molecular_target": "GalNAc(b1-4)GlcNAc(b1-2)Man(a1-3)[GalNAc(b1-4)GlcNAc(b1-2)Man(a1-6)]Man(b1-4)GlcNAc(b1-4)GlcNAc", "outline": "(§1)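 The binding signal is a Z-score computed within each array and averaged over linkers. Arrays of the same protein sequence at different concentrations or buffers were also averaged together. Data originate from 3228 arrays in the Consortium for Functional Glycomics database, kept only where the protein sequence was available.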"}, "[2]": {"molecular_target": "GlcNAc(b1-2)Man(a1-3)[GlcNAc(b1-4)][GlcNAc(b1-2)Man(a1-6)]Man(b1-4)GlcNAc(b1-4)GlcNAc", "outline": "as §1"}, "GlcNAc(b1-3)Gal(b1-4)Glc": {"molecular_target": "GlcNAc(b1-3)Gal(b1-4)Glc", "outline": "as §1"}, "[3]": {"molecular_target": "GlcNAc(b1-3)Gal(b1-4)GlcNAc", "outline": "as §1"}, "[4]": {"molecular_target": "GlcNAc(b1-3)Gal(b1-4)GlcNAc(b1-2)Man(a1-3)[GlcNAc(b1-3)Gal(b1-4)GlcNAc(b1-2)Man(a1-6)]Man(b1-4)GlcNAc(b1-4)GlcNAc", "outline": "as §1"}, "[5]": {"molecular_target": "GlcNAc(b1-3)Gal(b1-4)GlcNAc(b1-3)Gal(b1-4)GlcNAc(b1-2)Man(a1-3)[GlcNAc(b1-3)Gal(b1-4)GlcNAc(b1-3)Gal(b1-4)GlcNAc(b1-2)Man(a1-6)]Man(b1-4)GlcNAc(b1-4)GlcNAc", "outline": "as §1"}, "[6]": {"molecular_target": "GlcNAc(b1-3)Gal(b1-4)GlcNAc(b1-6)[GlcNAc(b1-3)Gal(b1-3)]GalNAc", "outline": "as §1"}, "[7]": {"molecular_target": "Man(a1-2)Man(a1-3)[Man(a1-2)Man(a1-6)]Man(a1-6)[Man(a1-2)Man(a1-2)Man(a1-3)]Man", "outline": "as §1"}, "[8]": {"molecular_target": "Man(a1-3)[Man(a1-6)]Man(b1-4)GlcNAc(b1-4)[Fuc(a1-6)]GlcNAc", "outline": "as §1"}, "[9]": {"molecular_target": "Neu5Ac(a2-3)Gal(b1-3)GlcNAc(b1-2)[Neu5Ac(a2-3)Gal(b1-3)GlcNAc(b1-4)]Man(a1-6)[Neu5Ac(a2-3)Gal(b1-3)GlcNAc(b1-2)Man(a1-3)]Man(b1-4)GlcNAc(b1-4)GlcNAc", "outline": "as §1"}, "[10]": {"molecular_target": "Neu5Ac(a2-3)Gal(b1-4)GlcNAc(b1-2)Man", "outline": "as §1"}, "[11]": {"molecular_target": "Neu5Ac(a2-3)Gal(b1-4)GlcNAc(b1-3)Gal(b1-4)GlcNAc(b1-2)Man(a1-3)[Neu5Ac(a2-3)Gal(b1-4)GlcNAc(b1-3)Gal(b1-4)GlcNAc(b1-2)Man(a1-6)]Man(b1-4)GlcNAc(b1-4)GlcNAc", "outline": "as §1"}, "[12]": {"molecular_target": "Neu5Ac(a2-3)Gal(b1-4)GlcNAc(b1-3)Gal(b1-4)GlcNAc(b1-3)[Neu5Ac(a2-3)Gal(b1-4)GlcNAc(b1-3)Gal(b1-4)GlcNAc(b1-6)]GalNAc", "outline": "as §1"}, "[13]": {"molecular_target": "Neu5Ac(a2-3)Gal(b1-4)[Fuc(a1-3)]GlcNAc(b1-2)Man", "outline": "as §1"}, "[14]": {"molecular_target": "Neu5Ac(a2-6)Gal(b1-4)GlcNAc(b1-2)Man(a1-3)[GlcNAc(b1-2)Man(a1-6)]Man(b1-4)GlcNAc(b1-4)GlcNAc", "outline": "as §1"}, "[15]": {"molecular_target": "Neu5Ac(a2-6)Gal(b1-4)GlcNAc(b1-2)Man(a1-6)Man(b1-4)GlcNAc(b1-4)GlcNAc", "outline": "as §1"}, "[16]": {"molecular_target": "Neu5Ac(a2-6)Gal(b1-4)GlcNAc(b1-3)Gal(b1-4)GlcNAc(b1-2)Man(a1-3)[Neu5Ac(a2-6)Gal(b1-4)GlcNAc(b1-3)Gal(b1-4)GlcNAc(b1-2)Man(a1-6)]GalNAc", "outline": "as §1"}, "[17]": {"molecular_target": "Neu5Ac(a2-6)Gal(b1-4)GlcNAc(b1-3)Gal(b1-4)GlcNAc(b1-3)[Neu5Ac(a2-6)Gal(b1-4)GlcNAc(b1-3)Gal(b1-4)GlcNAc(b1-6)]GalNAc", "outline": "as §1"}, "[18]": {"molecular_target": "Neu5Ac(a2-6)Gal(b1-4)GlcNAc(b1-3)Gal(b1-4)[Fuc(a1-3)]GlcNAc(b1-3)Gal(b1-4)[Fuc(a1-3)]GlcNAc", "outline": "as §1"}, "Neu5Ac(a2-6)GalNAc": {"molecular_target": "Neu5Ac(a2-6)GalNAc", "outline": "as §1"}, "[19]": {"molecular_target": "Neu5Ac(a2-6)GalNAc(b1-4)GlcNAc6S", "outline": "as §1"}, "[20]": {"molecular_target": "Neu5Ac(a2-8)Neu5Ac(a2-3)Gal(b1-4)Glc", "outline": "as §1"}, "[21]": {"molecular_target": "Neu5Ac(a2-8)Neu5Ac(a2-8)Neu5Ac(a2-8)Neu5Ac(a2-3)[GalNAc(b1-4)]Gal(b1-4)Glc", "outline": "as §1"}, "Neu5Ac(b2-6)GalNAc": {"molecular_target": "Neu5Ac(b2-6)GalNAc", "outline": "as §1"}, "[22]": {"molecular_target": "Neu5Ac9Ac(a2-3)Gal(b1-3)GlcNAc", "outline": "as §1"}, "[23]": {"molecular_target": "Neu5Gc(a2-6)Gal(b1-4)GlcNAc", "outline": "as §1"}, "Neu5Gc(a2-6)GalNAc": {"molecular_target": "Neu5Gc(a2-6)GalNAc", "outline": "as §1"}, "[24]": {"molecular_target": "Neu5Gc(a2-8)Neu5Gc(a2-3)Gal(b1-4)GlcNAc", "outline": "as §1"}}, "note": "Shown is part of a subset that was picked to be rich in the strongest signals.", "data": [{"binder": "B1", "values": [{"measurement": "glycan array binding signal (z-score)", "setting": "[1]", "result": 3.29}, {"measurement": "glycan array binding signal (z-score)", "setting": "[2]", "result": -0.698}, {"measurement": "glycan array binding signal (z-score)", "setting": "GlcNAc(b1-3)Gal(b1-4)Glc", "result": 0.941}, {"measurement": "glycan array binding signal (z-score)", "setting": "[3]", "result": -0.278}, {"measurement": "glycan array binding signal (z-score)", "setting": "[4]", "result": 0.543}, {"measurement": "glycan array binding signal (z-score)", "setting": "[5]", "result": 3.83}, {"measurement": "glycan array binding signal (z-score)", "setting": "[6]", "result": -0.968}, {"measurement": "glycan array binding signal (z-score)", "setting": "[7]", "result": -0.858}, {"measurement": "glycan array binding signal (z-score)", "setting": "[8]", "result": -0.887}, {"measurement": "glycan array binding signal (z-score)", "setting": "[9]", "result": -0.885}, {"measurement": "glycan array binding signal (z-score)", "setting": "[10]", "result": -0.335}, {"measurement": "glycan array binding signal (z-score)", "setting": "[11]", "result": -0.87}, {"measurement": "glycan array binding signal (z-score)", "setting": "[12]", "result": -0.88}, {"measurement": "glycan array binding signal (z-score)", "setting": "[13]", "result": -0.708}, {"measurement": "glycan array binding signal (z-score)", "setting": "[14]", "result": -0.88}, {"measurement": "glycan array binding signal (z-score)", "setting": "[15]", "result": -0.806}, {"measurement": "glycan array binding signal (z-score)", "setting": "[16]", "result": -0.905}, {"measurement": "glycan array binding signal (z-score)", "setting": "[17]", "result": 2.93}, {"measurement": "glycan array binding signal (z-score)", "setting": "[18]", "result": -0.333}, {"measurement": "glycan array binding signal (z-score)", "setting": "Neu5Ac(a2-6)GalNAc", "result": -0.816}, {"measurement": "glycan array binding signal (z-score)", "setting": "[19]", "result": -1.16}, {"measurement": "glycan array binding signal (z-score)", "setting": "[20]", "result": -0.83}, {"measurement": "glycan array binding signal (z-score)", "setting": "[21]", "result": -0.444}, {"measurement": "glycan array binding signal (z-score)", "setting": "Neu5Ac(b2-6)GalNAc", "result": -0.527}, {"measurement": "glycan array binding signal (z-score)", "setting": "[22]", "result": 0.704}, {"measurement": "glycan array binding signal (z-score)", "setting": "[23]", "result": -0.275}, {"measurement": "glycan array binding signal (z-score)", "setting": "Neu5Gc(a2-6)GalNAc", "result": -0.523}, {"measurement": "glycan array binding signal (z-score)", "setting": "[24]", "result": 1.51}]}]}
